Laboratory results: PubChem BioAssay (EPA / NIEHS)
Values joined by “and” are separate entries in the source; they are usually repeats but may differ in a detail not shown here. Equal entries are not always repeated. More than one record can exist for a structure, and the calls need not agree. Active and inactive are the calls of the source. How the source made its calls: active means hit-call score of the fitted dose curve at least 0.9, where 1 is the maximum; inactive means score below 0.9.

What was measured:
Conditions in all cases: mRNA level, 48 h; actives raise or lower the signal
[1] = read-out: Apoptosis regulator Bcl-2 (Homo sapiens) (UniProt P10415); test: LTEA_HepaRG_BCL2: Life Technologies and Expression Analysis (LTEA) Assay for Bcl-2 gene using HepaRG (AID 2283475)
In short: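 Each chemical was tested in duplicate on HepaRG cultures held in serum-free induction medium for 48 h, highest concentration 100 uM with half-log dilutions. Transcript levels came from multiplexed qRT-PCR, normalised to housekeeping genes; activity was scored in either direction relative to DMSO.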

[2] = read-out: Bcl-2 (BID) gene, BID (gene 637); test: LTEA_HepaRG_BID: Life Technologies and Expression Analysis (LTEA) Assay for Bcl-2 (BID) gene using HepaRG (AID 2283476)
In short: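 Assay used HepaRG hepatic cells treated 48 h in serum-free medium with half-log dilutions from 100 uM. Endpoint: BID mRNA, qRT-PCR, normalized to ACTB/GAPDH/POLR2A.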

Caspase-3 (Homo sapiens) = Caspase-3 (Homo sapiens) (UniProt P42574); test: LTEA_HepaRG_CASP3: Life Technologies and Expression Analysis (LTEA) Assay for cysteine-aspartic acid protease (CASP3) using HepaRG (AID 2283477)
In short: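 Differentiated HepaRG cells, plated 48 h, were treated in duplicate in serum-free induction medium for 48 h with eight half-log concentrations up to 100 uM in 0.5% DMSO. CASP3 mRNA measured by qRT-PCR, normalized to ACTB, GAPDH, POLR2A.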

[3] = read-out: Cytochrome P450 (CYP24A1), CYP24A1 (gene 1591); test: LTEA_HepaRG_CYP24A1: Life Technologies and Expression Analysis (LTEA) Assay for Cytochrome P450 (CYP24A1) using HepaRG (AID 2283478)
In short: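 HepaRG cells plated 48 h, then exposed in duplicate in serum-free induction medium for 48 h to 8-point half-log series from 100 uM in 0.5% DMSO. CYP24A1 mRNA by Fluidigm qRT-PCR, normalized to ACTB, GAPDH, POLR2A; bidirectional fit versus DMSO.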

[4] = read-out: Cytochrome P450 (CYP1A2), CYP1A2 (gene 1544); test: LTEA_HepaRG_CYP1A2: Life Technologies and Expression Analysis (LTEA) Assay for Cytochrome P450 (CYP1A2) using HepaRG (AID 2283479)
In short: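 Differentiated human HepaRG cells in serum-free induction medium exposed 48 hours in duplicate to 8 half-log concentrations from 100 uM, 0.5% DMSO. CYP1A2 mRNA quantified by qRT-PCR, normalized to ACTB, GAPDH and POLR2A; bidirectional fitting versus DMSO.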

[5] = read-out: cysteine-aspartic acid protease (CASP8), CASP8 (gene 841); test: LTEA_HepaRG_CASP8: Life Technologies and Expression Analysis (LTEA) Assay for cysteine-aspartic acid protease (CASP8) using HepaRG (AID 2283480)
In short: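 qRT-PCR readout of CASP8 mRNA, normalized to three housekeeping genes, after 48 h chemical exposure of HepaRG cells; 8-point half-log series, top 100 uM, 0.5% DMSO vehicle. Bidirectional curve fitting against DMSO baseline.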

[6] = read-out: Cytochrome P450 (CYP2B6), CYP2B6 (gene 1555); test: LTEA_HepaRG_CYP2B6: Life Technologies and Expression Analysis (LTEA) Assay for Cytochrome P450 (CYP2B6) using HepaRG (AID 2283481)
In short: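 Differentiated human HepaRG cells in serum-free induction medium, dosed in duplicate for 48 h over 8 half-log concentrations topping at 100 uM (0.5% DMSO). CYP2B6 mRNA measured by TaqMan qRT-PCR, normalized to ACTB, GAPDH, POLR2A; bidirectional fit versus DMSO.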

[7] = read-out: Cytochrome P450 2C19 (Homo sapiens) (UniProt P33261); test: LTEA_HepaRG_CYP2C19: Life Technologies and Expression Analysis (LTEA) Assay for CYP2C19 using HepaRG (AID 2283482)
In short: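 Differentiated HepaRG cells in serum-free induction medium exposed 48 h in duplicate, 8 concentrations from 100 uM by half-log steps in 0.5% DMSO. CYP2C19 mRNA measured by TaqMan qRT-PCR, normalized to ACTB, GAPDH, POLR2A. Bidirectional fit versus DMSO.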

CYP2C8 (gene 1558) = test: LTEA_HepaRG_CYP2C8: Life Technologies and Expression Analysis (LTEA) Assay for CYP2C8 using HepaRG (AID 2283483)
In short: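 HepaRG (human liver line), 48 h chemical exposure, 8-pt half-log series from 100 uM, 0.5% DMSO vehicle. Readout: CYP2C8 transcript by qRT-PCR, housekeeping-normalized. Bidirectional fit vs DMSO baseline.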

CYP2C9 (gene 1559) = test: LTEA_HepaRG_CYP2C9: Life Technologies and Expression Analysis (LTEA) Assay for CYP2C9 using HepaRG (AID 2283484)
In short: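 HepaRG, 48 h dosing, 8-pt half-log series, top 100 uM, 0.5% DMSO vehicle. Read-out: CYP2C9 transcript by TaqMan qRT-PCR, housekeeping-normalized (ACTB/GAPDH/POLR2A). Gain or loss fitted vs DMSO baseline.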

CYP2E1 (gene 1571) = test: LTEA_HepaRG_CYP2E1: Life Technologies and Expression Analysis (LTEA) Assay for CYP2E1 using HepaRG (AID 2283485)
In short: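 Assay uses 48 h exposure of HepaRG hepatic cells, eight concentrations to 100 uM. Expression of CYP2E1 is quantified by TaqMan qRT-PCR with ACTB, GAPDH and POLR2A normalization; curves fitted in both directions relative to vehicle.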

CYP4A11 (gene 1579) = test: LTEA_HepaRG_CYP4A11: Life Technologies and Expression Analysis (LTEA) Assay for CYP4A11 using HepaRG (AID 2283486)
In short: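 Differentiated HepaRG cells, 48 h after plating, exposed in duplicate for 48 h to 8 half-log concentrations up to 100 uM in 0.5% DMSO in serum-free induction medium. CYP4A11 mRNA measured by TaqMan qRT-PCR, normalized to ACTB, GAPDH and POLR2A.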

[8] = read-out: DNA damage-inducible transcript 3 (DDIT3), DDIT3 (gene 1649); test: LTEA_HepaRG_DDIT3: Life Technologies and Expression Analysis (LTEA) Assay for DNA damage-inducible transcript 3 (DDIT3) using HepaRG (AID 2283488)
In short: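 Eight-point concentration-response (100 uM highest, half-log dilutions) in HepaRG, 48 h, duplicate wells. Endpoint: qRT-PCR mRNA, normalized (ACTB, GAPDH, POLR2A), bidirectional fitting with DMSO as baseline.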

[9] = read-out: Pro-epidermal growth factor (Homo sapiens) (UniProt P01133); test: LTEA_HepaRG_EGF: Life Technologies and Expression Analysis (LTEA) Assay for Epidermal growth factor (EGF) using HepaRG (AID 2283489)
In short: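 HepaRG cells (~100,000/well, 48 h pre-culture) exposed in duplicate for 48 h in serum-free induction medium to 8 half-log concentrations up to 100 uM in 0.5% DMSO. EGF mRNA by qRT-PCR, normalized to ACTB/GAPDH/POLR2A; bidirectional fit versus DMSO.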

[10] = read-out: Early growth response protein 1 (EGR1) transcription factor, EGR1 (gene 1958); test: LTEA_HepaRG_EGR1: Life Technologies and Expression Analysis (LTEA) Assay for Early growth response protein 1 (EGR1) transcription factor using HepaRG (AID 2283490)
In short: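 HepaRG, 48 h exposure, 8-pt half-log series from 100 uM, 0.5% DMSO vehicle; EGR1 transcript by TaqMan qRT-PCR (Fluidigm array), housekeeping-normalized; bidirectional fit relative to DMSO baseline.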

[11] = read-out: Ezrin (EZR), EZR (gene 7430); test: LTEA_HepaRG_EZR: Life Technologies and Expression Analysis (LTEA) Assay for Ezrin (EZR) using HepaRG (AID 2283491)
In short: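 Gain or loss of EZR mRNA is scored relative to 0.5% DMSO in human HepaRG cultures treated 48 h with test chemicals in duplicate, eight half-log concentrations from 100 uM.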

[12] = read-out: Cytochrome P450 3A7 (Homo sapiens) (UniProt P24462); test: LTEA_HepaRG_CYP3A7: Life Technologies and Expression Analysis (LTEA) Assay for CYP3A7 using HepaRG (AID 2283492)
In short: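 Differentiated HepaRG cells in serum-free induction medium exposed 48 h in duplicate to 8-point half-log series from 100 uM top in 0.5% DMSO. CYP3A7 mRNA by qRT-PCR, normalized to ACTB/GAPDH/POLR2A, bidirectional fit versus DMSO.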

CYP3A5 (gene 1577) = test: LTEA_HepaRG_CYP3A5: Life Technologies and Expression Analysis (LTEA) Assay for CYP3A5 using HepaRG (AID 2283493)
In short: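 Readout was CYP3A5 mRNA by qRT-PCR. HepaRG cultures were exposed for 48 h in serum-free induction medium to chemicals at up to 100 uM, and responses were fitted in both directions relative to DMSO vehicle.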

[13] = read-out: Fatty Acid-Binding Protein 1 (FABP1), FABP1 (gene 2168); test: LTEA_HepaRG_FABP1: Life Technologies and Expression Analysis (LTEA) Assay for Fatty Acid-Binding Protein 1 (FABP1) using HepaRG (AID 2283494)
In short: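 qRT-PCR readout of FABP1 transcript (normalized to three housekeeping genes) after 48 h chemical exposure of HepaRG cells; eight concentrations, half-log steps, max 100 uM, 0.5% DMSO vehicle; gain or loss fitted relative to DMSO baseline.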

Measured: AC50

Sequence of Cytochrome P450 3A7 (Homo sapiens) (P24462 whole entry, looked up): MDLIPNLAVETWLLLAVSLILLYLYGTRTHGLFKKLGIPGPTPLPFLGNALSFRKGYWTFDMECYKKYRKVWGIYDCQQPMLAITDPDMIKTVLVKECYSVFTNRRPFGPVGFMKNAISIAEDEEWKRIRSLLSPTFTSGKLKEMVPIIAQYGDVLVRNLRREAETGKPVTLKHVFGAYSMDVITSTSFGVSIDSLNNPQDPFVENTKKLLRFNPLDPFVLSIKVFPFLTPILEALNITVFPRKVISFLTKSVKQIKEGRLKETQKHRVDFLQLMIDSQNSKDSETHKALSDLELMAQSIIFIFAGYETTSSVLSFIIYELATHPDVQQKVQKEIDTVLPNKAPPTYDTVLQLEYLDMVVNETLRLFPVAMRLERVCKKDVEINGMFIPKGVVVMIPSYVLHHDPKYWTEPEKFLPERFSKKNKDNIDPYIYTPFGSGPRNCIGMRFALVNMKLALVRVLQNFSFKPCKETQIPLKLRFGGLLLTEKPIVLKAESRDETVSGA
Sequence of Apoptosis regulator Bcl-2 (Homo sapiens) (P10415 whole entry, looked up): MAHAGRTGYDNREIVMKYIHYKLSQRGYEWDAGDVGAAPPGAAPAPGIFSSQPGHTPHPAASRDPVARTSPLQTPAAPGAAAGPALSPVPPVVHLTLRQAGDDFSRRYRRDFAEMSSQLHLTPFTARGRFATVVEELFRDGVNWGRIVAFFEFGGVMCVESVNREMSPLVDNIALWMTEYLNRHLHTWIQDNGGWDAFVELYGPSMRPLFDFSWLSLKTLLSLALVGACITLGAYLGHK
Sequence of Cytochrome P450 2C19 (Homo sapiens) (P33261 whole entry, looked up): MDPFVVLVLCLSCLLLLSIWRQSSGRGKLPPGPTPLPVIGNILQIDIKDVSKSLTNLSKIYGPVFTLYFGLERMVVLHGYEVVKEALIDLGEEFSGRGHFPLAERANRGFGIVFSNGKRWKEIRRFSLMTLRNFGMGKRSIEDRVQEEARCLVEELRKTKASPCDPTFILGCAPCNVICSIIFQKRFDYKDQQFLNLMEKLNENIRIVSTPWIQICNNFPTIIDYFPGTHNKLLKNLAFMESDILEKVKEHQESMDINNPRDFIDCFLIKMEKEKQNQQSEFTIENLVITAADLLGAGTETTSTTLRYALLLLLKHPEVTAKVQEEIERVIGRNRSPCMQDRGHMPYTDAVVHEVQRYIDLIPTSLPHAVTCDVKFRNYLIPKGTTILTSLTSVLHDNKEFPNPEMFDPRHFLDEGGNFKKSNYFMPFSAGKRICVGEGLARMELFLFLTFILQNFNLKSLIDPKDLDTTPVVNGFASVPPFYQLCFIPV
Sequence of Caspase-3 (Homo sapiens) (P42574 whole entry, looked up): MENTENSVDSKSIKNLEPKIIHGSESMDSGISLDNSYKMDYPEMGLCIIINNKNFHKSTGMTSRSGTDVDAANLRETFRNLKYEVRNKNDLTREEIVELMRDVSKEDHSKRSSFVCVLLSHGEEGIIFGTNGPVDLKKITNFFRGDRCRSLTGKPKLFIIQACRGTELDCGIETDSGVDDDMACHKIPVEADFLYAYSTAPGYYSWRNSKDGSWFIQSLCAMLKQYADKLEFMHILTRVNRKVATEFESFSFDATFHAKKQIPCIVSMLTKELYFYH

O=C(c1ccccc1)C1CCCCC1
active: [6] 25 µM
inactive: [1] | [2] | Caspase-3 (Homo sapiens) | [3] | [4] | [5] | [7] | CYP2C8 (gene 1558) | CYP2C9 (gene 1559) | CYP2E1 (gene 1571) | CYP4A11 (gene 1579) | [8] | [9] | [10] | [11] | [12] | CYP3A5 (gene 1577) | [13]

S=C([S-])NCCNC(=S)[S-].[Mn+2]
inactive: [1] | [2] | [3] | [11]
active: Caspase-3 (Homo sapiens) 594 nM | [4] 654 nM | [5] 3.99 µM | [6] 2.35 µM | [7] 4.61 µM | CYP2C8 (gene 1558) 2.31 µM | CYP2C9 (gene 1559) 2.23 µM | CYP2E1 (gene 1571) 3.82 µM | CYP4A11 (gene 1579) 3.33 µM | [8] 6.1 µM | [9] 5.3 µM | [10] 6.62 µM | [12] 3.49 µM | CYP3A5 (gene 1577) 3.47 µM | [13] 3.58 µM

S=C(S)NCCNC(=S)S.[Mn+2].[S-]C([S-])=NCCN=C([S-])[S-].[Zn+2]
active: [1] 163 nM and 351 nM and 509 nM | Caspase-3 (Homo sapiens) 501 nM and 990 nM | [4] 502 nM and 444 nM and 615 nM | [5] 1.18 µM and 2.18 µM and 1.55 µM | [6] 1.05 µM and 1.1 µM and 1.15 µM | [7] 1.4 µM and 1.55 µM | CYP2C8 (gene 1558) 1.13 µM and 1.15 µM and 1.5 µM | CYP2C9 (gene 1559) 823 nM and 816 nM and 891 nM | CYP2E1 (gene 1571) 1.21 µM and 1.4 µM and 1.62 µM | CYP4A11 (gene 1579) 1.38 µM and 1.51 µM and 1.36 µM | [8] 3.87 µM and 1.87 µM and 1.64 µM | [9] 2.3 µM and 673 nM | [10] 3.58 µM and 2.44 µM and 4.53 µM | [12] 947 nM and 1.22 µM and 1.41 µM | CYP3A5 (gene 1577) 1.94 µM and 1.32 µM and 700 nM | [13] 1.18 µM and 1.26 µM and 1.71 µM
inactive: [2] | Caspase-3 (Homo sapiens) | [3] | [9] | [11]

O=C(O)c1ccccc1
inactive: [1] | [2] | Caspase-3 (Homo sapiens) | [3] | [4] | [5] | [6] | [7] | CYP2C8 (gene 1558) | CYP2C9 (gene 1559) | CYP2E1 (gene 1571) | CYP4A11 (gene 1579) | [8] | [9] | [10] | [11] | [12] | CYP3A5 (gene 1577) | [13]

CCCCOC(=O)C(C)Oc1ccc(Oc2ccc(C(F)(F)F)cn2)cc1 (stereo unspecified)
inactive: [1] | [2] | Caspase-3 (Homo sapiens) | [3] | [4] | [5] | [6] | [7] | CYP2C8 (gene 1558) | CYP2C9 (gene 1559) | CYP2E1 (gene 1571) | CYP4A11 (gene 1579) | [8] | [9] | [10] | [11] | [12] | CYP3A5 (gene 1577) | [13]

CC(C)(C)[C@@H](O)[C@@H](Cc1ccc(Cl)cc1)n1cncn1
inactive: [1] | [2] | Caspase-3 (Homo sapiens) | [3] | [5] | CYP2C8 (gene 1558) | CYP2C9 (gene 1559) | [8] | [9] | [10] | [11] | CYP3A5 (gene 1577)
active: [4] 50000 nM | [6] 3.37 µM | [7] 7.33 µM | CYP2E1 (gene 1571) 50 µM | CYP4A11 (gene 1579) 50 µM | [12] 5.85 µM | [13] 50 µM
